Laboratory results taken from PubChem BioAssay AID1159580 (chemical genetic matrix, 2015).
In all, about 5,500 compounds went through this assay and about 2,000 (36%) were called active. Roughly 18% stayed inconclusive and do not appear here. No stated cut-off is given here; in the data, active means normalized growth mostly below about 0.91 (no sharp cut-off); inconclusive means no clear call, values can overlap the other calls; inactive means mostly above about 0.92. This is one part of the list.

Assay: chemical genetic growth profiling, strain panel (AID 1159580);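 further: tested at 20 µM; growth read once vehicle control cultures reached saturation at 30 °C; 1 = growth at the plate median or of vehicle wells; lower values mean less growth of the strain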
Conditions: S. cerevisiae deletion strains, growth OD

Measured: normalized growth

CCCCC(=O)Oc1ccccc1C(=O)O
inactive: locus YAL021C, strain ccr4, active compounds read low 0.989 | locus YAL026C, strain drs2, active compounds read low 0.991 | locus YAL030W, strain snc1, active compounds read low 0.989 | locus YBL061C, strain skt5, active compounds read low 0.982 | locus YBR009C, strain hhf1, active compounds read low 0.988 | locus YBR023C, strain chs3, active compounds read low 0.993 | locus YBR171W, strain sec66, active compounds read low 0.952 | locus YBR231C, strain swc5, active compounds read low 0.989 | locus YBR279W, strain paf1, active compounds read low 1 | locus YCL011C, strain gbp2, active compounds read low 0.979 | locus YCL016C, strain dcc1, active compounds read low 0.971 | locus YCL061C, strain MRC1, active compounds read low 0.986 | locus YCL069W, strain vba3, active compounds read low 0.996 | locus YCR088W, strain abp1, active compounds read low 0.976 | locus YDL005C, strain med2, active compounds read low 0.938 | locus YDL040C, strain nat1, active compounds read low 0.989 | locus YDR001C, strain nth1, active compounds read low 0.971 | locus YDR069C, strain doa4, active compounds read low 0.986 | locus YDR137W, strain rgp1, active compounds read low 0.963 | locus YDR159W, strain sac3, active compounds read low 0.953 | locus YDR195W, strain ref2 0.981 | locus YDR297W, strain sur2, active compounds read low 0.988 | locus YDR334W, strain swr1, active compounds read low 0.994 | locus YDR335W, strain msn5, active compounds read low 0.98 | locus YDR392W, strain spt3, active compounds read low 0.997 | locus YEL003W, strain gim4, active compounds read low 0.983 | locus YEL037C, strain rad23, active compounds read low 0.984 | locus YEL061C, strain CIN8 (second series), active compounds read low 0.982 | locus YER015W, strain faa2, active compounds read low 0.991 | locus YER016W, strain bim1, active compounds read low 0.977 | locus YER111C, strain swi4, active compounds read low 0.938 | locus YER155C, strain BEM2 (second series), active compounds read low 0.964 | locus YFR010W, strain ubp6, active compounds read low 1 | locus YGL167C, strain pmr1, active compounds read low 0.957 | locus YGL173C, strain kem1, active compounds read low 0.981 | locus YGL227W, strain vid30, active compounds read low 0.965 | locus YGL240W, strain doc1, active compounds read low 0.971 | locus YGL253W, strain hxk2, active compounds read low 0.989 | locus YHR013C, strain ard1, active compounds read low 0.938 | locus YHR027C, strain rpn1, active compounds read low 0.964 | locus YHR030C, strain SLT2, active compounds read low 0.974 | locus YHR079C, strain IRE1, active compounds read low 0.988 | locus YHR142W, strain chs7, active compounds read low 0.962 | locus YJL092W, strain hpr5, active compounds read low 0.971 | locus YJL095W, strain BCK1 (second series), active compounds read low 0.955 | locus YJL095W, strain BCK1, active compounds read low 0.989 | locus YJL115W, strain asf1, active compounds read low 0.971 | locus YJL129C, strain trk1, active compounds read low 0.946 | locus YJL154C, strain vps35, active compounds read low 0.964 | locus YJL164C, strain tpk1, active compounds read low 0.981 | locus YJL166W, strain qcr8, active compounds read low 0.984 | locus YJR066W, strain TOR1, active compounds read low 0.935 | locus YKL160W, strain elf1, active compounds read low 0.962 | locus YKR026C, strain gcn3, active compounds read low 0.986 | locus YKR091W, strain srl3, active compounds read low 0.971 | locus YLL001W, strain dnm1, active compounds read low 0.985 | locus YLL026W, active compounds read low 0.983 | locus YLL041C, strain sdh2, active compounds read low 0.986 | locus YLR027C, strain aat2, active compounds read low 0.973 | locus YLR113W, strain HOG1, active compounds read low 0.944 | locus YLR221C, strain rsa3, active compounds read low 1.01 | locus YLR258W, strain gsy2, active compounds read low 0.983 | locus YLR262C, strain YPT6 (second series), active compounds read low 0.973 | locus YLR320W, strain mms22, active compounds read low 0.996 | locus YLR342W, strain FKS1, active compounds read low 0.979 | locus YLR357W, strain rsc2, active compounds read low 0.96 | locus YLR370C, strain arc18, active compounds read low 0.971 | locus YLR384C, strain iki3, active compounds read low 0.956 | locus YML120C, strain ndi1, active compounds read low 0.994 | locus YMR058W, strain fet3, active compounds read low 0.979 | locus YMR125W, strain sto1, active compounds read low 0.959 | locus YMR129W, active compounds read low 0.98 | locus YMR205C, strain PFK2, active compounds read low 0.981 | locus YMR231W, strain pep5, active compounds read low 0.967 | locus YNL071W, strain lat1, active compounds read low 1 | locus YNL183C, strain NPR1, active compounds read low 0.936 | locus YNL209W, strain ssb2, active compounds read low 0.974 | locus YNL248C, strain rpa49, active compounds read low 0.959 | locus YNL322C, strain KRE1 (second series), active compounds read low 0.944 | locus YNR049C, strain mso1, active compounds read low 0.988 | locus YOR001W, strain rrp6, active compounds read low 1.01 | locus YOR070C, strain gyp1, active compounds read low 0.972 | locus YOR080W, strain dia2, active compounds read low 0.956 | locus YOR083W, strain WHI5, active compounds read low 0.927 | locus YOR106W, strain vam3, active compounds read low 0.972 | locus YOR231W, strain MKK1, active compounds read low 0.966 | locus YOR265W, strain rbl2, active compounds read low 0.99 | locus YOR270C, strain vph1, active compounds read low 0.96 | locus YOR290C, strain snf2, active compounds read low 0.971 | locus YPL051W, strain arl3, active compounds read low 0.994 | locus YPL078C, strain atp4, active compounds read low 0.977 | locus YPL106C, strain sse1, active compounds read low 0.953 | locus YPL240C, strain hsp82, active compounds read low 0.976 | locus YPL256C, strain CLN2, active compounds read low 0.953
